Data reported in PubChem BioAssay AID504843 (Broad Institute, 2011).
About 360 (30%) of roughly 1,200 compounds were called active. How the calls were made is not given here. Not all results are given here. Measured potencies and affinities stand elsewhere.

test: antibacterial activity by ATP level – BacTiter-Glo luminescence, cherry-picked samples, counter-screen, dose response (AID 504843); settings: bacterial growth; series mostly up to 15 µM;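 further: growth measured after 8 h incubation at 30 °C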

| SMILES | outcome |
| --- | --- |
| NS(=O)(=O)c1ccc(CCNc2nc(C(F)(F)F)nc3ccccc23)cc1 | inactive |
| Cc1ccnc(NC(c2cccnc2)c2ccc3cccnc3c2O)c1 (stereo not drawn) | inactive |
| CCCOc1cc(C)c(S(=O)(=O)N2CCN(C)CC2)cc1C | inactive |
| O=C1CN(C(=O)COC(=O)c2cc(S(=O)(=O)N3CCOCC3)ccc2Cl)c2ccccc2N1 | inactive |
| Cc1ccc(C)c(NC(=S)N(CCc2ccncc2)C(C)C)c1 | inactive |
| CC(C)Cc1ccc(CN2CCCC(NC(=O)Cn3cnnn3)C2)cc1 (stereo not drawn) | inactive |
| COCc1cc(CNC(=O)C2CCC(=O)N(Cc3ccccc3OC)C2)[nH]n1 (stereo not drawn) | inactive |
| COc1cccc(CN2CC(C(=O)NCCOc3cccnc3)CCC2=O)c1 (stereo not drawn) | inactive |
| CC(C)C[C@@H](CN1CCC[C@@H]1CN1C(=O)C(=O)NC[C@@H]1Cc1ccccc1)N1C[C@H](Cc2ccc(O)cc2)N(CC2CCCCC2)C(=O)C1=O | inactive |
| Cc1cc(Nc2nc3ccccc3nc2Cl)n(-c2ccccc2C)n1 | inactive |
| Cc1cc(C)cc(CSc2nnc(C)c(=O)[nH]2)c1 | inactive |
| Cc1ccc(C)n1-c1ccc(-c2ccnc(N)n2)cc1 | inactive |
| COc1ccc(S(=O)(=O)N(C)c2ccc(C(=O)N3CCOCC3)cc2)cc1 | inactive |
| O=C(CCNS(=O)(=O)c1ccccc1C(F)(F)F)NCCCN1CCOCC1 | inactive |
| COc1cccc(CNC(=O)CN2C(=O)CCSc3ccc(S(=O)(=O)N4CCCC4)cc32)c1 | inactive |
| COc1ccc(-n2c(O)c(/C=N/NS(=O)(=O)c3cccc([N+](=O)[O-])c3)c3ccccc3c2=O)cc1OC | inactive |
| O=C(N/C(=C/c1cccc([N+](=O)[O-])c1)C(=O)N1CCOCC1)c1ccc(Br)cc1 | inactive |
| COC(=O)/C(=C/c1ccco1)NC(=O)c1ccccc1 | inactive |
| Nc1cc(OC(=O)c2ccc(F)cc2)nn1S(=O)(=O)c1ccc(F)cc1 | inactive |
| CCc1nc2ccccc2c(C(=O)OC2CCOC2=O)c1C (stereo not drawn) | inactive |
| c1ccc(NC(=NCc2ccco2)c2ccccc2)cc1 | inactive |
| O=C(O)c1cccc(NC(=O)c2ccccc2)c1 | inactive |
| CC(C)c1c(C(=O)N/N=C/C2CC=CCC2)nnn1-c1nonc1N (stereo not drawn) | inactive |
| O=C(CN1CCN(c2ccccc2F)CC1)NC(=O)NCc1ccccc1 | inactive |
| O=C(O)c1ccc(CSc2nnc(-c3ccncc3)n2-c2ccc(Cl)cc2)cc1 | inactive |
| Cc1nc(N2CCN(S(=O)(=O)c3ccc(Br)cc3)CC2)c2c(C)c(C)sc2n1 | inactive |

| SMILES | outcome |
| --- | --- |
| COC(=O)c1sc(NC(=O)CSc2nnnn2-c2ccc(C)cc2C)nc1C | inactive |
| CCCc1cc(=O)[nH]c2nnc(SCC(=O)Nc3ccc4c(c3)OCCO4)n12 | inactive |
| COc1ccccc1NS(=O)(=O)c1ccc2[nH]c(=S)oc2c1 | inactive |
| c1ccc(C2NCCc3ccccc32)cc1 (stereo not drawn) | inactive |
| CCOc1ccc2nc(NC(=O)CN3CCC(n4nnc5cc(F)ccc54)CC3)sc2c1 | inactive |
| Cc1cc(C)c2oc(=O)cc(CN3CCN(Cc4ccc5c(c4)OCO5)CC3)c2c1 | inactive |
| O=C(Nc1ccc(Oc2ccccc2)nc1)C1CCCCN1Cc1ccc(OCCO)cc1 (stereo not drawn) | inactive |
| COCCn1c(-c2cccc([N+](=O)[O-])c2)nc2c1c(=O)[nH]c(=O)n2Cc1ccccc1 | inactive |
| CCC1CCCCN1Cc1nc2c(c(=O)n(C)c(=O)n2C)n1CCCc1ccccc1 (stereo not drawn) | inactive |
| CCCNc1nc2c(c(=O)[nH]c(=O)n2C)n1CCCc1ccccc1 | inactive |
| COCCCNc1nc2c(c(=O)[nH]c(=O)n2C)n1CC(O)COc1cccc(C)c1 (stereo not drawn) | inactive |
| CC(C)c1ccc(OCC(=O)NC2=NCCS2)cc1 | inactive |
| COc1ccc(-c2noc(CSc3nnc(-c4ccncc4)n3-c3ccc(F)cc3)n2)cc1OC | inactive |
| CCCCN1CC(COCc2ccccc2)Oc2cccc(N3CCCC3)c2S1(=O)=O (stereo not drawn) | inactive |
| S=C(NCCCn1ccnc1)Nc1cccc(Cl)c1 | inactive |
| O=C(CCCCCNC(=O)c1ccccc1)C[N+](=O)[O-] | inactive |
| CN1CC(c2ccccc2Cl)C2(COc3ccccc3C2=O)C12C(=O)Nc1ccccc12 (stereo not drawn) | inactive |
| CCC1=C(c2ccc(C)cc2)S(=O)(=O)N=C1N1CCC(C(=O)NCCCN2CCCCC2C)CC1 (stereo not drawn) | inactive |
| COc1ccc2[nH]c3c(=O)n(CCN4CCOCC4)cnc3c2c1 | inactive |
| O=C1/C(=C/c2cccnc2)Oc2cc(OS(=O)(=O)c3ccccc3)ccc21 | inactive |
| COc1ccc(NS(=O)(=O)c2ccc(NC(=O)Cc3cccs3)cc2)cc1 | inactive |
| CN(C)C(=S)Nc1ccc2ccccc2c1 | inactive |
| CCN(CC)C(=O)Cn1cc(C(=O)C(=O)NCCCn2ccnc2)c2ccccc21 | inactive |
| O=C(NCC1CCCO1)C(c1cccs1)N(C(=O)c1ccc(CN2CCOCC2)o1)c1ccc(Cl)cc1 (stereo not drawn) | inactive |
| O=C1CCCC2=C1C(c1cccs1)CC(=O)N2c1ccc(F)cc1 (stereo not drawn) | inactive |
| O=C1CCCC2=C1CC(C(=O)OCc1ccccc1)C(=O)N2Cc1ccccc1 (stereo not drawn) | inactive |

| SMILES | outcome |
| --- | --- |
| Cc1ccc[n+](CC(=O)c2cc3ccccc3oc2=O)c1 | inactive |
| O=C1Nc2ccc(S(=O)(=O)NCCCO)c3cccc1c23 | inactive |
| Cc1ccc(S(=O)(=O)Nc2c(C)n(C)n(-c3ccccc3)c2=O)cc1C(=O)NCc1ccco1 | inactive |
| Cc1ccc(C(=O)CN2/C(=C(\O)c3ccccc3)C(=O)c3ccccc3S2(=O)=O)c(C)c1 | inactive |
| CCn1c(C)nc2cc(C(=O)N/N=C/c3ccc(OC)c(O)c3)ccc21 | inactive |
| O=C(Cc1ccccc1)Nc1ccc2oc(=O)ccc2c1 | inactive |
| COc1cccc(-c2nn(-c3ccccc3)cc2CN(C)C(C)c2ccncn2)c1 (stereo not drawn) | inactive |
| O=S(=O)(N1CCCCC1)N1CCN(c2ccccc2F)CC1 | inactive |
| CCOC(=O)c1cnn(-c2cc(C)c3ccccc3n2)c1N | inactive |
| O=C(CSc1cccc2cccnc12)N/N=C/c1ccncc1 | inactive |
| CCn1nc(-c2ccccc2)c2nc3ccccc3nc21 | inactive |
| Cc1cc(C(F)F)n2nc(C(=O)Nc3c(F)cc(F)cc3Br)nc2n1 | inactive |
| Cn1c(N)c(C(=O)COC(=O)c2nc(Cl)ccc2Cl)c(=O)n(C)c1=O | inactive |
| CC(C)N(c1ccccc1)c1ccc(NC(=O)COC(=O)CCN2C(=O)c3cccc([N+](=O)[O-])c3C2=O)cc1 | inactive |
| CN1CCCC(OC(=O)CCCCC(=O)OC2CCCN(C)C2)C1 (stereo not drawn) | inactive |
| O=C(NCc1cccs1)Nc1cccc(Cl)c1 | inactive |
| O=C(CN1CCC(c2nc3ccccc3s2)CC1)NCc1cccs1 | inactive |
| COc1cc(/C=C2\C(=N)N3N=C(S(C)(=O)=O)SC3=NC2=O)ccc1OS(=O)(=O)c1ccc(C)cc1 | inactive |
| COc1ccccc1NC(=O)C1=C(C)Nc2ncnn2C1c1ccc(C)o1 (stereo not drawn) | inactive |
| Cc1cc(C(=O)CSc2nnc(-c3ccc4c(c3)OCO4)o2)c(C)n1-c1ccc(F)cc1 | inactive |
| Cc1cccc2c1cnn2C(=O)CCC(=O)N1CC(C)CC(C)C1 (stereo not drawn) | inactive |
| CCC(C)N1CCC2(CC1)N=c1c(c3c4c5c(C)c(O)c3c(O)c1=NC(=O)C(C)=CC=C[C@H](C)[C@H](O)[C@@H](C)[C@@H](O)[C@@H](C)[C@H](OC(C)=O)[C@H](C)[C@@H](OC)C=CO[C@@](C)(O5)C4=O)N2 (stereo partly drawn) | inactive |
| O=C(Nc1cccc(NC(=O)c2cccnc2)c1)c1ccccc1 | inactive |
| O=C(Nc1ccncc1)c1ccc(Cl)c(Cl)c1 | inactive |
| NC(=O)C1CCN(C(=O)c2ccco2)CC1 | inactive |
| Cc1ccc2c(C)nc(/N=C(\N)NC(=O)N3c4ccccc4Sc4ccccc43)nc2c1 | inactive |

| SMILES | outcome |
| --- | --- |
| CNC(=O)C(=O)NCCN1CCN(S(=O)(=O)c2ccc3ccccc3c2)CC1 | inactive |
| O=C(CCSc1ccccc1)N1CCN(C(=O)c2ccco2)CC1 | inactive |
| O=C(CCc1nnc2ccc(NCc3ccco3)nn12)N1CCN(c2ccccc2)CC1 | inactive |
| CC(=O)c1ccc(-c2cccc(-c3nc4ccccn4c3NC3CCCCC3)c2)cc1 | inactive |
| CCOC(=O)c1sc(NC(=O)CCN2C(=O)c3cccc([N+](=O)[O-])c3C2=O)c(C(=O)OCC)c1C | inactive |
| C#CCn1c(O)c(N=NC(=O)C(O)c2ccccc2)c2ccccc21 (stereo not drawn) | inactive |
| COc1ccc(C(=O)Nc2c3c(nn2-c2ccc(Cl)cc2)CS(=O)(=O)C3)cc1 | inactive |
| c1ccc(Nc2nc(Nc3ccccc3)nc(N3CCNCC3)n2)cc1 | inactive |
| Cc1ccc(Nc2nnns2)cc1C | inactive |
| Cc1cc(=O)oc2cc(O)cc(O)c12 | inactive |
| O=C(Nc1nnc(S(=O)(=O)N2CCCCCC2)s1)c1ccccc1Br | inactive |
| CSc1ccccc1OCc1cc(C(=O)N(C)Cc2c(C)n[nH]c2C)no1 | inactive |
| CCc1ccc2c(CSc3nnnn3C)cc(=O)oc2c1 | inactive |
| Cc1ncc(CN2CCN(CCC(C)C)C(CCO)C2)s1 (stereo not drawn) | inactive |
| CC(=O)C1C(c2ccc(Cl)cc2)NC(=O)NC1(O)C(F)(F)F (stereo not drawn) | inactive |
| Cc1cc(=O)[nH]c(Sc2c(-c3ccccc3)c3ccccc3[nH]c2=O)n1 | inactive |
| Cc1cc(C)n(CCC(=O)N/N=C/c2c(O)ccc3ccccc23)n1 | inactive |
| COC(=O)[C@H]1[C@H]2C[C@H]3c4[nH]c5ccccc5c4CCN3C[C@@H]2CC[C@@H]1O | inactive |
| CCC(=O)NC(c1ccccc1Cl)c1c(O)ccc2ccccc12 (stereo not drawn) | inactive |
| Cc1ccsc1C1C(C#N)=C(N)OC2=C1C(=O)CC(C)C2 (stereo not drawn) | inactive |
| COc1cccc(C2CC(c3c(-c4ccccc4)c4cc(Cl)ccc4[nH]c3=O)=NN2S(C)(=O)=O)c1OC (stereo not drawn) | inactive |
| CCn1c(SCC(=O)Nc2ccc(F)cc2)nnc1-c1cnccn1 | inactive |
| CNC1=CC(=O)CC(c2ccccc2)C1 (stereo not drawn) | inactive |
| COc1ccc(OCc2nnc3n2N=C(c2ccccc2)C(CC(=O)O)S3)cc1 (stereo not drawn) | inactive |
| Cn1cccc1CNCC(O)c1ccccc1 (stereo not drawn) | inactive |
